# “And” between values parts separate entries of the source, which are not always exact repeats. Equal entries are not always repeated. Results filed as inconclusive are left out. Where a call stands in place of a potency, no number is given. The source made the active and inactive calls. Unless noted, the call rests on the fitted dose curve; in most records, active means well fitted curve in the direction sought with a large enough effect in the repeat runs; inconclusive means weak or mixed curves; inactive means no such curve, though single readings can be large; an effect the other way counts as inactive or inconclusive.
# Columns and labels:
# [1] = qHTS assay to identify small molecule agonists of the estrogen receptor alpha (ER-alpha) signaling pathway in the presence of an antagonist - cell viability counter screen (AID 1259386);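 further: cells exposed to compounds for 22 h at 37 °C before the viability read; nearly all actives have a fitted effect of over 30% in size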; further: potency means the concentration at half of the fitted maximal effect
# How it was run: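 Cells are starved of estrogens for 5 days in charcoal-stripped serum, seeded for 24hr and co-treated with ICI-182,780 (10.0nM final) and test compounds. After 22hr at 37C, viability is read as CellTiter-Fluor fluorescence.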
# [2] = target: Progesterone receptor (Homo sapiens) (UniProt P06401); experiment: qHTS assay to identify small molecule agonists of the progesterone receptor (PR) signaling pathway (AID 1346784; calls by dose curve; further: nearly all actives have a fitted effect of over 30% in size)
# Progesterone receptor (Homo sapiens), sequence (P06401 whole entry, looked up): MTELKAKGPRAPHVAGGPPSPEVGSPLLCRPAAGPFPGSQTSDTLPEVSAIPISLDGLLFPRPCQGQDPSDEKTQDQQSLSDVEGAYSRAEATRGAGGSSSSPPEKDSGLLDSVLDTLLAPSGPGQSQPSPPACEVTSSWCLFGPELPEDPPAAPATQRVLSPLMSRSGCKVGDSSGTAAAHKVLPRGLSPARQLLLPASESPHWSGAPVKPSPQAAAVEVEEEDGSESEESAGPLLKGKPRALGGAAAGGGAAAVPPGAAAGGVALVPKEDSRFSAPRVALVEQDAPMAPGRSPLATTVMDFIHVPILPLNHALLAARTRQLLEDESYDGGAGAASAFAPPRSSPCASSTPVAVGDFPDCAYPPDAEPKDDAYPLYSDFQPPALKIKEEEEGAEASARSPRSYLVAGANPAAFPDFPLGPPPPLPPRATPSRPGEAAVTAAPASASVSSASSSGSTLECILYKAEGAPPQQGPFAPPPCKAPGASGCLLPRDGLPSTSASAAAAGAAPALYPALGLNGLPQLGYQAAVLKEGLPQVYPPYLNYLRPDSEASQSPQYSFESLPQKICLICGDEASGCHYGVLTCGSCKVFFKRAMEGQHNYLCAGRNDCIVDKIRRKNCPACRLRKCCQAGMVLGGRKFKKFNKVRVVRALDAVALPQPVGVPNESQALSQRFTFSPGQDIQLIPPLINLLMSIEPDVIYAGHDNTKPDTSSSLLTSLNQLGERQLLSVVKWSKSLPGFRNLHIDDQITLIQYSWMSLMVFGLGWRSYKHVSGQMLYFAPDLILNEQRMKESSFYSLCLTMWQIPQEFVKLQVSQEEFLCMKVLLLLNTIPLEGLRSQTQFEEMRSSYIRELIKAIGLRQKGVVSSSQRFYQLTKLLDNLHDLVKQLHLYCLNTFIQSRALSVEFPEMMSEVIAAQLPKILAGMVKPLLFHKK
# How it was run: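 PR-UAS-bla HEK 293T cells carrying a UAS-driven beta-lactamase reporter were seeded in medium with 2% charcoal-stripped FBS, preincubated 6 hr at 37C, then exposed to compounds in DMSO for 16 hr; agonism was read by LiveBLAzer B/G FRET fluorescence.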
# [3] = target: Progesterone receptor (Homo sapiens) (UniProt P06401); experiment: qHTS assay to identify small molecule antagonists of the progesterone receptor (PR) signaling pathway (AID 1346795; active means well fitted inhibition curve with a large enough effect in the signal ratio in the repeat runs, not every such curve was filed as active; the % refers to the signal ratio; further: potency means the concentration at half of the fitted maximal effect)
# How it was run: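 PR-UAS-bla HEK293T cells carrying a UAS-driven beta-lactamase reporter were plated in medium with 2% charcoal-stripped FBS and rested 6 hr at 37C. Compounds were added with 1 nM R5020 (final) for 16 hr, then FRET substrate loaded 2 hr at room temperature.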
# [4] = qHTS assay to identify small molecule antagonists of the progesterone receptor (PR) signaling pathway - cell viability counter screen (AID 1346798); further: series mostly up to about 92 µM; nearly all actives have a fitted effect of over 50% in size
# How it was run: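 PR-UAS-bla HEK293T cells in medium with 2% charcoal-stripped FBS were treated with compounds plus R5020 for 16 hr at 37C. Cell viability was then read by CellTiter-Glo luminescence after 30 min at room temperature in the same wells.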
# [5] = qHTS assay to identify small molecule agonists of the progesterone receptor (PR) signaling pathway - cell viability counter screen (AID 1346799; calls by dose curve; further: nearly all actives have a fitted effect of over 45% in size)
# How it was run: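 PR-UAS-bla HEK293T cells, 3,000 per well in medium with 2% charcoal-stripped FBS, were preincubated 6 hr at 37C, then exposed to compounds for 16 hr; viability was read as CellTiter-Glo luminescence after 30 min at room temperature.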
# [6] = qHTS assay to identify small molecule antagonists of the TGF-beta/Smad signaling pathway - cell viability counter screen (AID 1346824); further: nearly all actives have a fitted effect of over 50% in size
# How it was run: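 SBE-bla HEK 293T cells were plated overnight at 37 C, then given compounds in DMSO plus TGF-beta1 (added as 0.25 ng/mL solution) for 5 hr. After the bla read, CellTiter-Glo was added to the same wells and luminescence read after 30 min at room temperature.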
# [7] = qHTS assay to identify small molecule agonists of the TGF-beta/Smad signaling pathway - cell viability counter screen (AID 1346829); further: top concentration of the series differs between compounds; nearly all actives have a fitted effect of over 45% in size
# How it was run: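 In parallel with the Smad reporter read, viability of HEK 293T cells stably carrying SBE-bla is quantified by ATP luminescence following 5 hr compound treatment.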
# [8] = qHTS assay to identify small molecule agonists of the TGF-beta/Smad signaling pathway (AID 1346859; active means well fitted activation curve with a large enough effect in the signal ratio in the repeat runs, not every such curve was filed as active; the % refers to the signal ratio; further: series mostly up to about 77 µM)
# How it was run: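 HEK 293T cells stably carrying a beta-lactamase reporter driven by the Smad binding element were seeded overnight, exposed to DMSO-dissolved compounds for 5 hr at 37 C, 5% CO2, then loaded with FRET substrate for 2 hr at room temperature.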
# [9] = Human pregnane X receptor (PXR) small molecule agonists, qHTS cell viability counter screen (AID 1346977); further: nearly all actives have a fitted effect of over 50% in size; further: potency means the concentration at half of the fitted maximal effect
# How it was run: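 PXR-Luc HepG2 cells in medium with 5% charcoal-stripped FBS were pre-incubated 5hr, then exposed to compounds for 24hr at 37C. Viability was read in the same wells by CellTiter-Fluor fluorescence, reagent added after 23hr with a 1hr incubation.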
# [10] = Caspase-3/7 induction in HepG2 cells by small molecules, qHTS assay (AID 1346978); further: nearly all actives have a fitted effect of over 15% in size
# How it was run: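 Wild-type HepG2 cells (2,000/well) were settled 5 h at 37 C, 5% CO2, then exposed to compounds in DMSO for 17 h. Caspase-3/7 activity was read by luminescence 30 min after adding Caspase-Glo 3/7 reagent at room temperature.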
# [11] = Caspase-3/7 induction in CHO-K1 cells by small molecules, qHTS cell viability counter screen (AID 1346979); further: nearly all actives have a fitted effect of over 35% in size; further: potency means the concentration at half of the fitted maximal effect
# How it was run: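 Wild-type CHO-K1 cells were seeded at 1,500 per well, rested 5hr at 37 C, then exposed to compounds in DMSO. After 16hr, CellTiter-Fluor reagent was added and fluorescence read 1hr later as the viability measure.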
# [12] = Caspase-3/7 induction in CHO-K1 cells by small molecules, qHTS assay (AID 1346980); further: nearly all actives have a fitted effect of over 15% in size
# How it was run: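 Wild-type cells were seeded at 1,500 per well and settled 5 hr at 37 C, 5% CO2, then exposed to DMSO-dissolved compounds for 17 hr. Caspase-Glo 3/7 reagent was added, and luminescence was read after 30min at room temperature.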
# [13] = target: Cytochrome P450 2D6 (Homo sapiens) (UniProt P10635); experiment: Cytochrome P450 Family 2 Subfamily D Member 6 (CYP2D6) small molecule antagonists: luciferase reporter qHTS assay (AID 1671196); further: nearly all actives have a fitted effect of over 50% in size; further: potency means the concentration at half of the fitted maximal effect
# Cytochrome P450 2D6 (Homo sapiens), sequence (P10635 whole entry, looked up): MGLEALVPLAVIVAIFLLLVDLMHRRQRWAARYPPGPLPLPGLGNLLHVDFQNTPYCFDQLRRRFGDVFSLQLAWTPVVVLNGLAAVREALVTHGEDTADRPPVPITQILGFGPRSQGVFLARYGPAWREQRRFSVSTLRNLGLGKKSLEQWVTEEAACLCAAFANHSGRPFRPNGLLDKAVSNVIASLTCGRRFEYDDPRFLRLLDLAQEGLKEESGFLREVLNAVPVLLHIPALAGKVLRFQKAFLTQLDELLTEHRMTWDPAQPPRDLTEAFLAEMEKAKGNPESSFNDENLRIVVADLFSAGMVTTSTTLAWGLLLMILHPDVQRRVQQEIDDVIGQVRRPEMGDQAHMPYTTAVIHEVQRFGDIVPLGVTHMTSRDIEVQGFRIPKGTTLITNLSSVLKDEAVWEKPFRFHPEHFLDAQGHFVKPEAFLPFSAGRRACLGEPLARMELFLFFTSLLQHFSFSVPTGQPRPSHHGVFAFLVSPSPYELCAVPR
# How it was run: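 P450-Glo format: CYP2D6 converts a proluciferin substrate to luciferin in an NADPH-driven reaction lasting 1 h at room temperature. Light output, proportional to CYP2D6 activity, reflects interference by test chemicals.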
# [14] = target: Thyrotropin-releasing hormone receptor (Homo sapiens) (UniProt P34981); experiment: qHTS assay to identify small molecule antagonists of the thyrotropin-releasing hormone receptor (TRHR) signaling pathway (AID 1346877; active means well fitted inhibition curve with a large enough effect in the repeat runs, not every such curve was filed as active; further: series mostly up to about 51 µM)
# Thyrotropin-releasing hormone receptor (Homo sapiens), sequence (P34981 whole entry, looked up): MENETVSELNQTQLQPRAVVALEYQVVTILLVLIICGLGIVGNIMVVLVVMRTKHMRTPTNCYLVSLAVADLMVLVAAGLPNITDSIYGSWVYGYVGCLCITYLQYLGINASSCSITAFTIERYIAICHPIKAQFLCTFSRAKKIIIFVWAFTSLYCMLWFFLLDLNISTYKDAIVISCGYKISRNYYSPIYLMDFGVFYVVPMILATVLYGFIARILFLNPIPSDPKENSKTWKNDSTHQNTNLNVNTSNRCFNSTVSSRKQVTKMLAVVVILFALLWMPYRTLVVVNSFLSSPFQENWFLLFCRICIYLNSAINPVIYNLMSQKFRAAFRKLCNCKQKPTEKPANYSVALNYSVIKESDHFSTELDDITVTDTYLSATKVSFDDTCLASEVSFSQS
# How it was run: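 Cells (TRHR-HEK293) are plated and kept 18 h at 37 °C/5% CO2. A calcium-sensitive dye is added for 2 h, compound follows for 5 min at room temperature, and TRH is then given at 1 nM final.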
# [15] = target: Thyrotropin-releasing hormone receptor (Homo sapiens) (UniProt P34981); experiment: qHTS assay to identify small molecule agonists of the thyrotropin-releasing hormone receptor (TRHR) signaling pathway (AID 1346891; calls by dose curve; further: potency means the concentration at half of the fitted maximal effect; on activation: series mostly up to about 58 µM)
# How it was run: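 TRHR-expressing HEK293 cells were plated 18 h at 37 °C/5% CO2, loaded with calcium dye 2 h at 37 °C, then given compound in DMSO; fluorescence was read kinetically for 3 min at 1 s intervals.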
# [16] = Caspase-3/7 induction in HepG2 cells by small molecules, qHTS cell viability counter screen (AID 1346981); further: nearly all actives have a fitted effect of over 30% in size; further: potency means the concentration at half of the fitted maximal effect
# How it was run: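 Steps: seed 2,000 HepG2 cells per well; incubate 5 hr at 37 C; pin-add compounds in DMSO; incubate 16 hr; add CellTiter-Fluor; after 1 hr at 37 C and 5% CO2, read fluorescence.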
# [17] = target: Nuclear receptor subfamily 1 group I member 2 (Homo sapiens) (UniProt O75469); experiment: Human pregnane X receptor (PXR) small molecule agonists, qHTS assay (AID 1346982); further: nearly all actives have a fitted effect of over 35% in size; further: potency means the concentration at half of the fitted maximal effect
# Nuclear receptor subfamily 1 group I member 2 (Homo sapiens), sequence (O75469 whole entry, looked up): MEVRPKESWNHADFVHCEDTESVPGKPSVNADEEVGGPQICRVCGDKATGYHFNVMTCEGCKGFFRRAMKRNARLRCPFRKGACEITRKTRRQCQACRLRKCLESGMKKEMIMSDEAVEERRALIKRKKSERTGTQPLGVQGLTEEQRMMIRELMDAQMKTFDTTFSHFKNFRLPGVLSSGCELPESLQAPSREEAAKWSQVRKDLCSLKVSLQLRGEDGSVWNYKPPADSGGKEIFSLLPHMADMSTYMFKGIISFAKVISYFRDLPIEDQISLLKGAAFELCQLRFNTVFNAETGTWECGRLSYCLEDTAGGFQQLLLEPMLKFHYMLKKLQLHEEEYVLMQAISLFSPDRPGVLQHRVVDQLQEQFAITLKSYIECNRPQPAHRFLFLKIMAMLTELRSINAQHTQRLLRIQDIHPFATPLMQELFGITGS
# How it was run: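 Agonist mode qHTS: PXR-Luc HepG2 cells plated 5 hr before DMSO-dissolved compounds were pinned in, cultured 24 hr at 37 C, 5% CO2; ONE-Glo luminescence readout.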
# [18] = target: Nuclear receptor subfamily 1 group I member 2 (Rattus norvegicus) (UniProt Q9R1A7); experiment: Rat pregnane X receptor (rPXR) activation by small molecules, qHTS assay (AID 1346983); settings: rPXR luciferase reporter cells, One-Glo luminescence, 24 h; max activation: stronger effect = higher value; further: nearly all actives have a fitted effect of over 20% in size
# Nuclear receptor subfamily 1 group I member 2 (Rattus norvegicus), sequence (Q9R1A7 whole entry, looked up): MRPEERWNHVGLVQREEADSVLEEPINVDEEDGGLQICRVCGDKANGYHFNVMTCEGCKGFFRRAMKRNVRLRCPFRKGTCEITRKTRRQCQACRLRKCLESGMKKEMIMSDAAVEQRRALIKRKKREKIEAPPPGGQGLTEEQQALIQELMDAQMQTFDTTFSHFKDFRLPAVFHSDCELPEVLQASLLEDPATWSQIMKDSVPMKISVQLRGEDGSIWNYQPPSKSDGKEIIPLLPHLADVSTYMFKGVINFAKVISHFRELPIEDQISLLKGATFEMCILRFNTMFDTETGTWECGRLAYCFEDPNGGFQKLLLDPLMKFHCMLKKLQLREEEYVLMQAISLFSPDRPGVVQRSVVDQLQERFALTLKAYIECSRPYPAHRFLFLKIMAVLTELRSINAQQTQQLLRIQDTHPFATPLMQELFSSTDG
# How it was run: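 Cell-based rPXR luciferase reporter assay, 2,000 cells per well, rested 5hr at 37 C before compound addition in DMSO, then 24 hr at 37 C. One-Glo reagent was added and luminescence read after 30 min at room temperature.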
# [19] = target: Nuclear receptor subfamily 1 group I member 2 (Homo sapiens) (UniProt O75469); experiment: CYP3A4 induction through human pregnane X receptor (PXR) by small molecules, qHTS assay (AID 1346984); further: nearly all actives have a fitted effect of over 40% in size
# How it was run: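 Steps: seed DPX-2 cells, 5 hr at 37C; pin-transfer compounds; 24 hr at 37C; add Luciferin-IPA (3uM final), 3 hr at 37C; add One-Glo, 30 min RT; read luminescence.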
SMILES,Potency [1],Potency [2],Potency [3],Potency [4],Potency [5],Potency [6],Potency [7],outcome [8],Potency [9],Potency [10],Potency [11],Potency [12],Potency [13],Potency [14],Potency [15],Potency [16],Potency [17],max activation [18],Potency [19]
C1COCCN1,inactive,inactive,inactive,inactive,inactive,inactive,inactive,inactive,inactive,inactive,inactive,inactive,inactive,,,,,,
COc1ccc(C(=O)c2ccccc2O)c(O)c1,inactive,inactive,27.2 µM (active) and 23.7 µM (active),inactive,inactive,inactive,inactive,inactive,inactive,inactive,inactive,inactive,,inactive,inactive,inactive,,,
O=C1CCc2ccccc2O1,inactive,inactive,inactive,inactive,inactive,inactive,inactive,inactive,inactive,inactive,inactive,inactive,,inactive,inactive,,,,
C/C=C/C(=O)N(CC)c1ccccc1C,inactive,inactive,inactive,inactive,inactive,inactive,inactive,inactive,inactive,inactive,inactive,inactive,inactive,inactive,inactive,inactive,inactive,-1.94% (inactive),inactive
CC1=CC(C)(C)Nc2ccccc21,inactive,inactive,inactive,inactive,inactive,inactive,inactive,inactive,inactive,inactive,inactive,inactive,inactive,inactive,inactive,,,,
C1CN(SSN2CCOCC2)CCO1,inactive,inactive,inactive,inactive,inactive,,inactive,,inactive,inactive,30.3 µM (active) and 48.6 µM (active),,78.9 µM (active) and 31.7 µM (active),inactive,inactive,inactive,61.1 µM (active),,
CCCCCCC(C)O (stereo not drawn),inactive,inactive,inactive,inactive,inactive,inactive,inactive,inactive,inactive,inactive,inactive,inactive,,inactive,inactive,,,,
CN1CCOCC1,inactive,inactive,inactive,inactive,,inactive,inactive,inactive,inactive,inactive,inactive,inactive,,inactive,inactive,,,,
O=C1OC2(c3ccccc31)c1cc(I)c(O)c(I)c1Oc1c2cc(I)c(O)c1I,13.3 µM (active) [middle of 4 runs],inactive,inactive,inactive,inactive,inactive,inactive,inactive,7.78 µM (active) [middle of 4 runs],inactive,10.5 µM (active) [middle of 4 runs],inactive,28.3 µM (active) and 36 µM (active),inactive,19.7 µM (active) [middle of 4 runs],13.3 µM (active) [middle of 4 runs],inactive,,
Clc1ccc(Sc2cc(Cl)c(Cl)cc2Cl)cc1,inactive,inactive,24.3 µM (active),inactive,inactive,inactive,inactive,inactive,inactive,inactive,inactive,inactive,,inactive,inactive,inactive,,,
C=C[C@H]1CN2CC[C@H]1C[C@H]2[C@H](O)c1ccnc2ccc(OC)cc12,inactive,inactive,inactive,inactive,inactive,,inactive,inactive,30.6 µM (active),inactive,inactive,inactive,,inactive,inactive,inactive,,-0.698% (inactive),
Nc1ccc(O)c(N)c1,60.7 µM (active) and 54.5 µM (active),inactive,inactive,inactive,inactive,inactive,inactive,inactive,44.7 µM (active),inactive,60.7 µM (active) and 30.6 µM (active),inactive,35.3 µM (active) and 31.7 µM (active),inactive,inactive,,inactive,,
CCCCCC=O,inactive,inactive,inactive,inactive,inactive,inactive,inactive,inactive,inactive,inactive,inactive,inactive,inactive,inactive,inactive,,,,
C=CCOC(=O)C(=C)C,inactive,inactive,inactive,inactive,inactive,inactive,inactive,inactive,inactive,inactive,inactive,inactive,,inactive,inactive,,inactive,,
O=C(O)CCCCCCCCCCCC(=O)O,inactive,inactive,inactive,inactive,inactive,inactive,inactive,,inactive,inactive,inactive,inactive,,inactive,inactive,,,,
COc1ccc2nc(N)sc2c1,inactive,inactive,inactive,inactive,inactive,inactive,inactive,inactive,inactive,inactive,inactive,inactive,10 µM (active) and 63.3 µM (active),,,inactive,48.6 µM (active) and 21.7 µM (active),,
CC(=O)OC(C)C,inactive,inactive,inactive,inactive,inactive,inactive,inactive,inactive,inactive,inactive,inactive,inactive,,inactive,inactive,inactive,,,
